Compounds without any hit were thinned out: in the full panel of roughly 79,000, 15% have a hit. A number with no mark means an inactive call. Calls of active or inactive are those of the source. Rule as the data show it: active = growth inhibition above about 70%; inactive = the rest.
What was measured:
[1] = NCI Yeast Anticancer Drug Screen. Data for the rad50 strain (AID 155);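 also: 0% = growth of vehicle-only cultures of the same strain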; settings: S. cerevisiae rad50 strain growth inhibition, hits give high values
In short: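 Growth of the mutant yeast was measured after compound exposure and referenced to vehicle-treated cultures.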

[2] = NCI Yeast Anticancer Drug Screen. Data for the mec2-1 strain (AID 157); settings: S. cerevisiae mec2-1 strain, hits give high values
In short: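 Each compound was tested on mec2-1 yeast, a strain altered in DNA damage repair or cell cycle control. Growth inhibition is reported relative to vehicle.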

[3] = NCI Yeast Anticancer Drug Screen. Data for the sgs1 mgt1 strain (AID 161);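 also: 0% = growth of cultures given vehicle only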; settings: S. cerevisiae sgs1 mgt1 strain, hits give high values
In short: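 Test agents were incubated with a DNA-repair-mutant yeast strain. Growth was then read and compared against vehicle-treated controls.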

[4] = NCI Yeast Anticancer Drug Screen. Data for the cln2 rad14 strain (AID 165);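 also: 0% = growth equal to vehicle treated cultures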; settings: S. cerevisiae cln2 rad14 strain, hits give high values
In short: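 Test compounds were added to cln2 rad14 yeast cultures; inhibition of growth was then determined by comparison with vehicle treatment.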

[5] = NCI Yeast Anticancer Drug Screen. Data for the bub3 strain (AID 167); settings: S. cerevisiae bub3 mutant strain, hits give high values
In short: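 Whole-cell yeast assay. The mutant strain was incubated with compounds, and growth inhibition was determined by comparison with vehicle-treated cells.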

[6] = NCI Yeast Anticancer Drug Screen. Data for the mlh1 rad18 strain (AID 175); settings: S. cerevisiae mlh1 rad18 strain growth inhibition, hits give high values
In short: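 Inhibition values reflect reduced growth of mutant yeast versus vehicle-treated controls following compound exposure; the mutations affect DNA damage repair.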

[7] = at 5.0 µM (retest, dose inferred, filed as 0.5)
[8] = at 50.0 µM (retest, dose inferred, filed as 5.0)

CC1(c2ccccc2)OC1C(=O)N(c1ccccc1)c1ccccc1 (stereo not drawn)
growth inhibition [1, 7]: 14%
growth inhibition [1, 8]: 99% (active)
growth inhibition ([1]; at 50.0 µM): 95.8% (active)
growth inhibition [2, 7]: 18%
growth inhibition [2, 8]: 99% (active)
growth inhibition ([2]; at 50.0 µM): 85% (active)
growth inhibition [3, 7]: 12%
growth inhibition [3, 8]: 98% (active)
growth inhibition ([3]; at 50.0 µM): 53.3%
growth inhibition [4, 7]: 15%
growth inhibition [4, 8]: 97% (active)
growth inhibition ([4]; at 50.0 µM): 96.7% (active)
growth inhibition [5, 7]: 22%
growth inhibition [5, 8]: 98% (active)
growth inhibition ([5]; at 50.0 µM): 92.7% (active)
growth inhibition [6, 7]: 21%
growth inhibition [6, 8]: 97% (active)
growth inhibition ([6]; at 50.0 µM): 97.7% (active)

OCC1(O)OCC(O)C(O)C1O (stereo not drawn)
growth inhibition [1, 7]: -3%
growth inhibition [1, 8]: 72% (active)
growth inhibition ([1]; at 50.0 µM): 74.7% (active)
growth inhibition [2, 7]: -2%
growth inhibition [2, 8]: 68%
growth inhibition ([2]; at 50.0 µM): 80% (active)
growth inhibition [3, 7]: 0%
growth inhibition [3, 8]: 60%
growth inhibition ([3]; at 50.0 µM): 72.7% (active)
growth inhibition [4, 7]: 7%
growth inhibition [4, 8]: 29%
growth inhibition ([4]; at 50.0 µM): 58.8%
growth inhibition [5, 7]: 1%
growth inhibition [5, 8]: 69%
growth inhibition ([5]; at 50.0 µM): 72.1% (active)
growth inhibition [6, 7]: -1%
growth inhibition [6, 8]: 81% (active)
growth inhibition ([6]; at 50.0 µM): 79.5% (active)

CCCCCCCCCCCC(=O)NCCc1ccc(O)c(O)c1
growth inhibition [1, 7]: 4%
growth inhibition [1, 8]: 94% (active)
growth inhibition ([1]; at 50.0 µM): 97.2% (active)
growth inhibition [2, 7]: 5%
growth inhibition [2, 8]: 96% (active)
growth inhibition ([2]; at 50.0 µM): 98.5% (active)
growth inhibition [3, 7]: 4%
growth inhibition [3, 8]: 95% (active)
growth inhibition ([3]; at 50.0 µM): 97.5% (active)
growth inhibition [4, 7]: -3%
growth inhibition [4, 8]: 55%
growth inhibition ([4]; at 50.0 µM): 94.2% (active)
growth inhibition [5, 7]: -7%
growth inhibition [5, 8]: 91% (active)
growth inhibition ([5]; at 50.0 µM): 95.8% (active)

CN(C)CC(C)(C)C(/C=C/c1ccccc1)=N\Nc1ccccc1
growth inhibition [1, 7]: 3%
growth inhibition [1, 8]: 61%
growth inhibition ([1]; at 50.0 µM): 98.1% (active)
growth inhibition [2, 7]: 0%
growth inhibition [2, 8]: 68%
growth inhibition ([2]; at 50.0 µM): 90.2% (active)
growth inhibition [3, 7]: 12%
growth inhibition [3, 8]: 72% (active)
growth inhibition ([3]; at 50.0 µM): 97.8% (active)
growth inhibition [4, 7]: 6%
growth inhibition [4, 8]: 47%
growth inhibition ([4]; at 50.0 µM): 97.3% (active)
growth inhibition [5, 7]: 1%
growth inhibition [5, 8]: 91% (active)
growth inhibition ([5]; at 50.0 µM): 98.6% (active)
growth inhibition [6, 7]: 2%
growth inhibition [6, 8]: 76% (active)
growth inhibition ([6]; at 50.0 µM): 98.3% (active)

O=C(CCCCOCCCCC(=O)OCC1CCCO1)OCC1CCCO1 (stereo not drawn)
growth inhibition [1, 7]: -1%
growth inhibition [1, 8]: -2%
growth inhibition ([1]; at 50.0 µM): 9.1%
growth inhibition [2, 7]: 0%
growth inhibition [2, 8]: 2%
growth inhibition ([2]; at 50.0 µM): 16.9%
growth inhibition [3, 7]: -91%
growth inhibition [3, 8]: 4%
growth inhibition ([3]; at 50.0 µM): 45%
growth inhibition [4, 7]: 2%
growth inhibition [4, 8]: -9%
growth inhibition ([4]; at 50.0 µM): 10.3%
growth inhibition [5, 7]: -4%
growth inhibition [5, 8]: -3%
growth inhibition ([5]; at 50.0 µM): 13.5%
growth inhibition [6, 7]: -1%
growth inhibition [6, 8]: -12%
growth inhibition ([6]; at 50.0 µM): 18.1%

CN(C)c1ccc(C2CC(C)(N3CCCC3)Oc3cc4c(cc32)OCO4)cc1 (stereo not drawn)
growth inhibition [1, 7]: 23%
growth inhibition [1, 8]: 42%
growth inhibition ([1]; at 50.0 µM): 17.1%
growth inhibition [2, 7]: 2%
growth inhibition [2, 8]: 24%
growth inhibition ([2]; at 50.0 µM): 5%
growth inhibition [3, 7]: -10%
growth inhibition [3, 8]: 43%
growth inhibition ([3]; at 50.0 µM): 13.3%
growth inhibition [4, 7]: 9%
growth inhibition [4, 8]: 50%
growth inhibition ([4]; at 50.0 µM): 23.9%
growth inhibition [5, 7]: 11%
growth inhibition [5, 8]: 84% (active)
growth inhibition ([5]; at 50.0 µM): 26.9%

CN(C)CCCN1c2ccc3ccccc3c2Sc2cccc(Cl)c21
growth inhibition [1, 7]: 7%
growth inhibition [1, 8]: 99% (active)
growth inhibition ([1]; at 50.0 µM): 98.3% (active)
growth inhibition [2, 7]: 19%
growth inhibition [2, 8]: 99% (active)
growth inhibition ([2]; at 50.0 µM): 97.3% (active)
growth inhibition [3, 7]: -1%
growth inhibition [3, 8]: 99% (active)
growth inhibition ([3]; at 50.0 µM): 97.9% (active)
growth inhibition [4, 7]: 2%
growth inhibition [4, 8]: 99% (active)
growth inhibition ([4]; at 50.0 µM): 96% (active)
growth inhibition [5, 7]: 17%
growth inhibition [5, 8]: 99% (active)
growth inhibition ([5]; at 50.0 µM): 8.95%
growth inhibition [6, 7]: 25%
growth inhibition [6, 8]: 99% (active)
growth inhibition ([6]; at 50.0 µM): 98.2% (active)

COc1ccc(C2=CC(=O)C=CC2=O)cc1
growth inhibition [1, 7]: 19%
growth inhibition [1, 8]: 91% (active)
growth inhibition ([1]; at 50.0 µM): 99% (active)
growth inhibition [2, 7]: 3%
growth inhibition [2, 8]: 97% (active)
growth inhibition ([2]; at 50.0 µM): 99.5% (active)
growth inhibition [3, 7]: 14%
growth inhibition [3, 8]: 90% (active)
growth inhibition ([3]; at 50.0 µM): 98.7% (active)
growth inhibition [4, 7]: -5%
growth inhibition [4, 8]: 70% (active)
growth inhibition ([4]; at 50.0 µM): 82.2% (active)
growth inhibition [5, 7]: 28%
growth inhibition [5, 8]: 99% (active)
growth inhibition ([5]; at 50.0 µM): 99.5% (active)

O=C(Nc1ccc(Cl)cc1)OCCOCCOC(=O)Nc1ccc(Cl)cc1
growth inhibition [1, 7]: 9%
growth inhibition [1, 8]: 97% (active)
growth inhibition ([1]; at 50.0 µM): 95.8% (active)
growth inhibition [2, 7]: 0%
growth inhibition [2, 8]: 97% (active)
growth inhibition ([2]; at 50.0 µM): 97% (active)
growth inhibition [3, 7]: 25%
growth inhibition [3, 8]: 93% (active)
growth inhibition ([3]; at 50.0 µM): 97.9% (active)
growth inhibition [4, 7]: 6%
growth inhibition [4, 8]: 97% (active)
growth inhibition ([4]; at 50.0 µM): 98.2% (active)
growth inhibition [5, 7]: -7%
growth inhibition [5, 8]: 97% (active)
growth inhibition ([5]; at 50.0 µM): 98.7% (active)
growth inhibition [6, 7]: 4%
growth inhibition [6, 8]: 96% (active)
growth inhibition ([6]; at 50.0 µM): 98% (active)

CCCCCCCCCCCCCCCC(=O)N(CCCN(CC)CC)C(C)CCCN(CC)CC (stereo not drawn)
growth inhibition [1, 7]: 90% (active)
growth inhibition [1, 8]: 98% (active)
growth inhibition ([1]; at 50.0 µM): 60.1%
growth inhibition [2, 7]: 28%
growth inhibition [2, 8]: 99% (active)
growth inhibition ([2]; at 50.0 µM): 71.9% (active)
growth inhibition [3, 7]: 51%
growth inhibition [3, 8]: 99% (active)
growth inhibition ([3]; at 50.0 µM): 44.9%
growth inhibition [4, 7]: 36%
growth inhibition [4, 8]: 99% (active)
growth inhibition ([4]; at 50.0 µM): 76.4% (active)
growth inhibition [5, 7]: 53%
growth inhibition [5, 8]: 99% (active)
growth inhibition ([5]; at 50.0 µM): 19.6%

Reference: PubChem BioAssay (NCI)
